Experimental findings from PubChem BioAssay (NCATS) are described below.

Results filed as inconclusive are left out. The source made the active and inactive calls. Calls follow the shape of the dose curve; as a rule, active = well fitted inhibition curve with a large enough effect; inconclusive = small, poorly fitted or top-dose-only effect; inactive = flat fitted curve, though single readings scatter.
% is scaled to controls: 0 for no effect and ±100 for the full control effect.

The assay is described as follows: Primary qHTS for inhibitors of nuclear receptor binding SET domain protein 2 (NSD2) in an isogenic RCH-ACV NSD2 p.E1099K mutant (9B) (AID 1645876). Also: nearly all actives have a fitted effect of over 70% in size. The following applies: RCH-ACV (leukaemia line) NSD2 E1099K (9B) viability, CellTiter-Glo, 72 h; series mostly up to 44.9 µM; activity change, negative = viability loss: at the top concentration. (In general: Quantitative high-throughput screening tests each substance at several concentrations.)
As to `CC(=O)OCC(=O)O[C@@H]1[C@H]2[C@@H](OC(=O)c3ccccc3)[C@@H](C)C[C@]2(O)[C@H](OC(C)=O)C2(C)[C@H]3CC(C)(C)C(=O)[C@@H]3CC1(OC(C)=O)[C@@H]2OC(C)=O` (some centres undefined), the “activity change, negative = viability loss” value is -6.98% [at 17.3 µM] (inactive).

In the case of `CC12CC34C=CC(=O)C(C)(CCC(=O)O)C3C(CC1C4)O2` (centres undefined), the “activity change, negative = viability loss” value was -2.7% (inactive).

As to `CCC(CCO[C@@H]1O[C@H](CO[C@H]2OC[C@](O)(CO)[C@H]2O)[C@@H](O)[C@H](O)[C@H]1O)C(C)(C)O` (some centres undefined), the “activity change, negative = viability loss” value was -4.1% [at 17.3 µM] (inactive).

Consider `C=C[C@@]1(C)CC(=O)C2[C@](C)(O1)[C@@H](OC(C)=O)[C@@H](O)[C@H]1C(C)(C)CCC[C@]21C` (some centres undefined), for which the activity change, negative = viability loss was 1.01% [at 9.23 µM] (inactive).

Regarding `C[C@@H]1C/C=C/C=C\C=C\C=C\[C@H](O[C@@H]2O[C@H](C)[C@@H](O)[C@H](N)[C@@H]2O)C[C@@H]2O[C@](O)(C[C@@H](O)C[C@H]3O[C@@H]3/C=C/C(=O)O1)C[C@H](O)[C@H]2C(=O)O`, the “activity change, negative = viability loss” value was -12.3% [at 17.3 µM] (inactive).

With `CC[C@H]1OC(=O)[C@H](C)[C@@H](OC2C[C@@](C)(OC)[C@@H](O)[C@H](C)O2)[C@H](C)[C@@H](OC2O[C@H](C)C[C@H](NC)[C@H]2O)[C@](C)(O)C[C@@H](C)CN(C)[C@H](C)[C@@H](O)[C@]1(C)O` (some centres undefined), the “activity change, negative = viability loss” value was -13% (inactive).

With `CC(=O)OC1C=C(C(=O)O)C2(CO)CCC(C)C(C)(CCc3ccoc3)C2C1` (centres undefined), the “activity change, negative = viability loss” value was 2.26% [at 17.3 µM] (inactive).

In the case of `CC1=CC(=O)CC(C)(C)C1CCC(C)OC1OC(COC(=O)c2cc(O)c(O)c(O)c2)C(O)C(O)C1O` (centres undefined), the “outcome” value is “inactive [at 17.3 µM]”.

In the case of `C[C@@H]1O[C@@H](O[C@H]2[C@H](OC(=O)C34CCC(C)(C)CC3C3=CCC5C6(C)CC(O)C(O[C@@H]7O[C@H](CO)[C@@H](O)[C@H](O)[C@H]7O)C(C)(C(=O)O)C6CCC5(C)C3(CO)CC4)O[C@H](C)[C@H](O)[C@@H]2O)[C@H](O)[C@H](O)[C@H]1O[C@@H]1OC[C@@H](O)[C@H](O)[C@H]1O` (some centres undefined), the activity change, negative = viability loss is 3.3% [at 9.23 µM] (inactive).

For the molecule `COc1cc(C2Oc3c(OC)cc(CCCO[C@@H]4O[C@H](CO)[C@@H](O)[C@H](O)[C@H]4O)cc3C2CO)ccc1O` (some centres undefined), the “activity change, negative = viability loss” value was -18.5% [at 17.3 µM] (inactive).

`CC1(C)CCCC2(C)C3=C(C(=O)OC3O)C(O)CC12` (centres undefined): the “activity change, negative = viability loss” value is 1% (inactive).

As for `CC(C)NC[C@H](O)COc1ccc(CCOCC2CC2)cc1`, the outcome was inactive.

`CC(=O)N1c2ccccc2C2(O)CC3C(=O)NC(CC(C)C)C(=O)N3C12` (centres undefined): the “activity change, negative = viability loss” value is 2.93% (inactive).

With `CC1OC(OC2C(O)C(C(=O)O)OC(OC3CCC4(C)C(CCC5(C)C4C=CC4=C6CC(C)(C)CC(O)C6(C)CCC45C)C3(C)C)C2OC2OCC(O)C(O)C2O)C(O)C(O)C1O` (centres undefined), the outcome is “inactive [at 9.23 µM]”.
